Data: PubChem BioAssay AID2061322 (National Center for Advancing Translational Sciences (NCATS), 2025)
Inconclusive results are not listed. Calls of active or inactive are those of the source. Calls come from the whole dose curve; as a rule, active = well fitted inhibition curve with a large enough effect; inconclusive = small, poorly fitted or top-dose-only effect; inactive = flat fitted curve, though single readings scatter.

Test: Identification of antibody-drug conjugate (ADC) payloads which are substrates of ATP-binding cassette drug efflux transporters: ABCG2-HEK293-R5 cell line with Ko143
Settings: ABCG2-HEK293-R5 with Ko143, CellTiter-Glo viability, 48 h
Excerpt: Antibody-drug conjugates (ADCs) feature an antibody recognizing a specific protein joined to a potent toxic payload. Numerous antibody-drug conjugates have received FDA approval; however, clinical resistance arises. Resistance mechanisms include decreased expression or mutation of the antibody target, impaired payload release, or increased expression of ATP-binding cassette (ABC) efflux transporters associated with multidrug resistance. We therefore sought to characterize the interaction of ABC multidrug transporters with ADC payloads. We performed a high-throughput screen with 27 common ADC payloads using cells lines expressing ABC transporters P-glycoprotein (P-gp, encoded by ABCB1) or ABCG2 (encoded by ABCG2). Confirmatory assays were also performed using cells transfected to express P-gp, ABCG2, or MRP1 (encoded by ABCC1). Several commonly used ADC payloads were substrates of P-gp, including calicheamicin gamma1, monomethyl auristatin E, DM1, and DM4. All the pyrrolobenzodiazepines tested - SJG136, SGD-1882, SG2057, and SG3199 - were substrates of P-gp, ABCG2, and MRP1. […] These findings highlight the risk of transporter-mediated resistance with certain ADC payloads and underscore the importance of selecting payloads that evade ABC transporter recognition in future ADC development.
HEK-293 cells were transfected with empty vector (pcDNA) or vector containing the human ABCB1 (MDR-19), ABCG2 (R-5), or ABCC1 gene (MRP1) and were maintained in EMEM with 2 mg/mL G418 added to maintain transporter expression. The HeLa derivative KB-3-1 and the P-gp overexpressing KB-8-5-11 subline were maintained in DMEM; KB-8-5-11 additionally received 100 ng/mL colchicine. H460 parental cells were obtained from the Division of Cancer Treatment and Diagnosis Tumor Repository, National Cancer Institute at Frederick, MD and were cultured in RPMI. The ABCG2 expressing subline H460 MX20 was generated by selecting H460 cells in 20 nM mitoxantrone. Media in all cases was supplemented with 10% FBS and 1% penicillin-streptomycin. […]
For `COc1cc2cc(c1Cl)N(C)C(=O)C[C@H](OC(=O)[C@H](C)N(C)C(=O)CCC(C)(C)S)[C@]1(C)OC1[C@H](C)C1C[C@@](O)(NC(=O)O1)[C@H](OC)/C=C/C=C(\C)C2` (stereo partly drawn), the Potency was 1.7 nM (active).
With `COc1cc2cc(C(=O)N3C[C@@H](CCl)c4c3cc(O)c3ccccc43)[nH]c2c(OC)c1OC` the Potency was 15 nM (active).
For `CC[C@H](C)[C@@H]([C@@H](CC(=O)N1CCC[C@H]1[C@H](OC)[C@@H](C)C(=O)N[C@H](C)[C@@H](O)c1ccccc1)OC)N(C)C(=O)[C@@H](NC(=O)[C@H](C(C)C)N(C)C)C(C)C`, the Potency was 16.9 nM (active).
